The results in this text go back to PubChem BioAssay (NCI).

Compounds without any hit were thinned out: in the full panel of roughly 83,000, 20% have a hit.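 Cell lines were cultured in 96-well plates, exposed to a single compound concentration, and assessed for percent growth 48 hours later.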 Unmarked numbers belong to inactive results. Active and inactive are the calls of the source. How the source made its calls: active means growth percent below 10; inactive means the rest.

For this test, the system named is HOP-62 NSCLC. Put plainly: NCI-60 one-dose screen, 48 h (100 = growth as untreated, 0 = no growth, -100 = all killed). Particulars: 10 µM unless noted.
Consider `COc1ccc(-c2cn3c(-c4ccc(OC)cc4)cnc3c(Oc3ccc4c(C)cc(=O)oc4c3)n2)cc1`, for which the growth was 40.9%. Consider `CN1CCN(Cc2ccc(NC(=O)c3[nH]ncc3Nc3ncnc4sccc34)cc2)CC1`, for which the growth was 22.4%. Under `O=C([C@@H](COCc1ccccc1)N1C(=O)[C@@H](N2C(=O)OC[C@@H]2c2ccccc2)[C@H]1/C=C/c1ccccc1)N1CCC(CCN2CCCCC2)CC1` stands 77.8%.

In the case of `OCCNCCNc1c2ccccc2nc2ccccc12`, the growth was 60.7%. `CC[C@H](Nc1ncnc(N)c1C(N)=O)c1nc2cccc(NCc3ccc(C(=O)NO)cc3)c2c(=O)n1-c1ccccc1`: the growth is 78%. Under `CCCCCCCCCc1cc(CN2CCCCC2)c(O)c(CN2CCCCC2)c1` stands 78.4%; under `CN1CCN(Cc2ccc(NC(=O)c3cncc(C#Cc4cnc(N)c5cccnc45)c3)cc2C(F)(F)F)CC1`, -0.449% (active); under `C=C1CC2(OC1=O)C(=O)N(CCCCCCCCCCCCN1C(=O)C3(CC(=C)C(=O)O3)c3ccccc31)c1ccccc12` (stereo not drawn), 94.1%. The value for `Cn1c2ccccc2c2c3c(c4c5ccccc5[nH]c4c21)C(=O)N(N)C3=O` was 44.3%; that for `Cn1c2ccccc2c2c3c(c4c5ccccc5n(CCCCCC#N)c4c21)C(=O)N(O)C3=O` was 27.2%. The value for `COC(/C=C/c1ccc([N+](=O)[O-])cc1)OC` was 114%; that for `O=C(CNC1C2CC3CC(C2)CC1C3)Sc1nnc2sc3ccccc3n12` (stereo not drawn) was 104%; that for `C=CC[N+]1(CC)CCN=C1CCCCCCCCCCCCCCCCC` (stereo not drawn) was -95% (active).
